Molecules are shown by their SMILES. Several values for one entry are separate records, joined by “and”; a condition that tells them apart may be missing. Equal values may be shown once. The panel holds about 83,000 compounds, 20% with a hit somewhere; the sample as a whole holds those more often.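 The test compound was applied at a single concentration to cells in 96-well plates for 48 hours, and percent growth was recorded.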 Activity calls are given as the source filed them. Rule for the calls: active = growth percent below 10; inactive = the rest.

This passage reports growth results from PubChem BioAssay (NCI).

The test system of the first assay is SNB-19 CNS. Nature of the assay: NCI-60 one-dose screen, 48 h (100 = growth as untreated, 0 = no growth, -100 = all killed). As to conditions: 10 µM unless noted.
With `COc1ccc(/C(C#N)=C/c2ccccn2)cc1`, the growth is 97.9% (inactive) and 106% (inactive). As to `CC(=O)Oc1cc(C(=O)O)cc(OC(C)=O)c1OC(C)=O`, the growth was 93.4% (inactive) and 108% (inactive).

Consider `COc1ccc(Cn2c(NCCN=C(N)N)nc(=O)n(Cc3ccc(F)cc3)c2=O)cc1`, for which the growth was 77.6% (inactive) and 78.7% (inactive).

The next assay deals with U251 CNS. The assay is described as above. The note with it: 10 µM unless noted.
As to `CC1CCCC(=O)O1` (configuration not stated), the growth was 102% (inactive) and 104% (inactive). Still for that read-out and setting: under `Cc1ccc(S(=O)(=O)NCN2C(=O)c3ccccc3C2=O)cc1` stands 103% (inactive); under `O=C(N/N=C/c1cccc2ccccc12)C1CC1`, 99.7% (inactive) and 100% (inactive).

As to `CN(C)CCCNC1=C(Cl)C(=O)c2ccccc2C1=O`, the growth was -63% (active) and -94.2% (active). Same read-out and setting: under `COc1ccc2nc(Cl)cc(C)c2c1` stands 98.9% (inactive) and 108% (inactive). On to `CN(C)c1ccc(C(=C2C=CC(=[N+](C)C)C=C2)c2ccccc2Cl)cc1`, for which the growth was -58.3% (active) and -97.7% (active).

Turning to `OCc1ccccn1`, the growth is 102% (inactive). Same read-out and setting: under `Nc1ccccc1SC1CC(=O)N(c2cccc3ccccc23)C1=O` (configuration not stated) stands 97.3% (inactive); under `CC(=O)Nc1cccc2c1CCCC2`, 97.7% (inactive) and 95.7% (inactive).

Turning to `CCN1CCN(CCNc2nccc(-c3c(-c4cccc(O)c4)nc4sccn34)n2)S1(=O)=O`, the growth is 90.4% (inactive) and 93.2% (inactive).

As for `NC(=O)c1ccccc1OCC(O)CO` (configuration not stated), the growth was 99.5% (inactive). The same measure, in the same setting: under `Nc1ccccc1Nc1ccccc1` stands 89.3% (inactive) and 86.7% (inactive).

Regarding `N/C(=N\N=C\c1ccc2c(c1)OCO2)N/N=C\c1ccc2c(c1)OCO2`, the growth is 99.4% (inactive) and 84.6% (inactive).

For `N#C/C(=C/c1c(O)ccc2ccccc12)C(N)=O`, the growth was 103% (inactive).

With `Oc1ccc(/C=C/c2ccccc2)cc1`, the growth was 67.7% (inactive) and 53.5% (inactive). As to `COc1ccc2ccccc2c1/C=N/N1CCCCC1`, the growth is 97.8% (inactive). Still for that read-out and setting: under `O=C(Nc1cccc(-n2ccc3c(NC(=O)c4ccccc4)nccc32)c1)c1ccc(Cl)c(C(F)(F)F)c1` stands 43.4% (inactive); under `CCOc1ccc(Nc2c3ccccc3nc3ccccc23)cc1`, 86% (inactive) and 21.4% (inactive) and 28.1% (inactive). On to `CCOc1ccc2cc(-c3nn(CC4CCN(C)CC4)c4ncnc(N)c34)ccc2c1`, for which the growth is 83.8% (inactive) and 43.3% (inactive).

As to `C[N+](C)(C)CN1C(=O)c2ccccc2C1=O`, the growth was 102% (inactive). On the same count and under the same terms, under `S=C(S)N1CCCC1` stands 85.1% (inactive) and 49% (inactive); under `O=C1C2=C(C(=O)c3ccccc31)C(O)(S(=O)(=O)O)C(O)(S(=O)(=O)O)C1N=CC=CC21` (configuration not stated), 30.3% (inactive) and 18.7% (inactive); under `Cc1cc(O)c2c(c1)C(=O)c1cc(O)cc(O)c1C2=O`, 92.1% (inactive) and 88.1% (inactive). With `CCN(CC)CCC(CNc1ccnc2cc(Cl)ccc12)c1ccc(OC)cc1` (configuration not stated), the growth was 58.5% (inactive) and 50.6% (inactive). On the same count and under the same terms, the same measure for `O=[N+]([O-])c1ccc2nc3c4ccccc4c4ccccc4c3nc2c1`: 62.3% (inactive). Consider `COc1cc2nc(N3CCC[C@@H](NC(=O)C4COc5ccccc5O4)C3)nc(N)c2cc1OC` (some centres not stated), for which the growth was 93.3% (inactive) and 84.2% (inactive). Regarding `NC(=S)NN=C1CCC(C2CCCCC2)CC1` (configuration not stated), the growth was 93.7% (inactive) and 95.1% (inactive). Same read-out and setting: under `CCOC(=O)c1sc(N)nc1-c1ccccc1` stands 98.8% (inactive); under `Cc1ccc2nc3c(nc2c1)-c1cccc2cccc-3c12`, 78.8% (inactive); under `CC(C)N=c1cc2n(-c3ccc(Cl)cc3)c3ccccc3nc-2cc1Nc1ccc(Cl)cc1`, 13.7% (inactive) and 33.5% (inactive) and 6.42% (active). On to `CCN(CC)CCCC(C)Nc1ccnc2cc(Oc3ccccc3)ccc12` (configuration not stated), for which the growth is 56.5% (inactive) and 60.4% (inactive).

With `CN1C(=O)C(N=Nc2ccc([N+](=O)[O-])cc2)SC1=S` (configuration not stated), the growth was 62.8% (inactive) and 69.4% (inactive). With `COc1ccccc1NC(=O)OCC#CCOC(=O)Nc1ccccc1OC`, the growth is 97.4% (inactive) and 96.4% (inactive). Turning to `O[C@H](c1cc(C(F)(F)F)nc2c(C(F)(F)F)cccc12)[C@@H]1CCCCN1`, the growth is 42.6% (inactive) and 45.9% (inactive). The same measure, in the same setting: under `N#C/C(=C1C=C/C(=N/O)C(Br)=C/1)c1ccccc1` stands 26.5% (inactive); under `CC1=C[C@H]2c3c(c(O)c(O)c4oc5cc(O)cc(O)c5c(=O)c34)[C@H](c3cc(O)c(O)c4oc5cc(O)cc(O)c5c(=O)c34)[C@H]2C(C)(C)C1`, 0.997% (active) and -15.3% (active). `COc1ccc(/C(C#N)=C/c2ccccn2)cc1`: the growth was 97.9% (inactive) and 101% (inactive). Same read-out and setting: under `CC(=O)Oc1cc(C(=O)O)cc(OC(C)=O)c1OC(C)=O` stands 93.1% (inactive) and 105% (inactive). On the same count and under the same terms, the same measure for `COc1ccc(Cn2c(NCCN=C(N)N)nc(=O)n(Cc3ccc(F)cc3)c2=O)cc1`: 81.7% (inactive).
